Bioassay records as filed in PubChem BioAssay.
Anthrax LF prot: Bacillus anthracis LF protease inhibitors, primary screen, biochemical, multiplex microsphere, MLPCN library | Lethal factor (Bacillus anthracis), P15917 | multiplex microsphere protease cleavage assay | inhibition, % at 10 µM | 0.12% of 360,000 active
Target sequence (P15917 whole entry, looked up): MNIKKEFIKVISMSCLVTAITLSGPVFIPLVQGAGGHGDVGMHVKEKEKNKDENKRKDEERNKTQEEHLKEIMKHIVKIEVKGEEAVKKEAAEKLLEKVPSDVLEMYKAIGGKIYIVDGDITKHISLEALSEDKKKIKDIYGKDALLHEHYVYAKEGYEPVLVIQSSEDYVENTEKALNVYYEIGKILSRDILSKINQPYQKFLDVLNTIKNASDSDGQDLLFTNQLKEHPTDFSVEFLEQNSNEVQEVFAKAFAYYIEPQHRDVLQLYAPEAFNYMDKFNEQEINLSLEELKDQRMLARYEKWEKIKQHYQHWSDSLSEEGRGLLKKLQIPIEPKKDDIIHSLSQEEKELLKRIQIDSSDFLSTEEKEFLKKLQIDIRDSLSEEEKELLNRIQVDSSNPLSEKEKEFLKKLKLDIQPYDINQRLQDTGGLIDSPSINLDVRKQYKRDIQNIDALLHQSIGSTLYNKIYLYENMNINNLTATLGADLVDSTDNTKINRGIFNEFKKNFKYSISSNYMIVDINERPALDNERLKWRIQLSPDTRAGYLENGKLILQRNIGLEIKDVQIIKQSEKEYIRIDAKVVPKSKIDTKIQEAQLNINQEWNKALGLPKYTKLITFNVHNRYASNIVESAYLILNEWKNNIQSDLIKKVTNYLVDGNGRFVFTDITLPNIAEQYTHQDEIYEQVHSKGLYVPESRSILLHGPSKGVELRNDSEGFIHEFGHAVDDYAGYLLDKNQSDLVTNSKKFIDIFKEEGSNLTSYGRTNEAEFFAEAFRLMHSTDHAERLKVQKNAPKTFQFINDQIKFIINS
BoNT-A LC inh2: BoNT/A light chain protease inhibitors, primary screen, biochemical, flow cytometry, MLPCN library. inhibition, % at 10 µM. multiplex microsphere protease substrate cleavage. 0.17% of 360,000 active. Botulinum neurotoxin type A light chain protease (Clostridium botulinum A str. ATCC 3502)
BoNT-F LC inh: BoNT/F light chain protease inhibitors, primary screen, biochemical, flow cytometry, MLPCN library; Botulinum neurotoxin type F light chain protease (Clostridium botulinum); Multiplex microsphere protease cleavage assay; inhibition, % at 10 µM; 0.22% of 360,000 active; in the data active = inhibition above about 35%, passing the limit was not always enough; inconclusive = no clear call, values can overlap the other calls
Autofluor counter: flagged as autofluorescent in microsphere protease counterscreen; 3.1% of 360,000 active; AID 624483; compound autofluorescence counterscreen, microsphere flow cytometry; stronger effect = higher value; fluorescence intensity (concentration not given with the values); in the data active = fluorescence intensity above about 16000; inconclusive = no clear call, values can overlap the other calls
MazF activator: activators of E. coli MazEF toxin-antitoxin RNase, primary screen, biochemical, fluorescence, uHTS | Endoribonuclease toxin MazF (Escherichia coli (strain K12)), P0AE70 | FAM/BHQ RNA-DNA oligo cleavage fluorescence, 5 h | activation, % at 20 µM | 0.32% of 350,000 active | AID 504720, 2011; in the data active = activation above about 50%
Each line names hits and unclear results; the compound was inactive in the other large screens. Rows were chosen to be rich in hits. Some 3.6% of all compounds tested hit in one or more screens of this group. Rule as the data show it, unless noted: active = inhibition above about 30%; inconclusive = no clear call, values can overlap the other calls; inactive = below that.

Cc1nn(C)cc1C1C2=C(CC(C)(C)CC2=O)N(c2ccccc2)C2=C1C(=O)CC(C)(C)C2	none
Cc1cc(C)n(CCO)c(=O)n1	BoNT-A LC inh2 inconclusive, Autofluor counter 20285
CC1(c2nnnn2-c2ccc3c(c2)OCCO3)CCC(=O)N1C1CCN(Cc2ccccc2)CC1 (centres undefined)	none (no result: MazF activator)
CCCn1c(COc2ccccc2)nc2ccccc21	BoNT-F LC inh 42
NS(=O)(=O)c1ccc(CNC(=O)/C=C/c2cccc([N+](=O)[O-])c2)cc1	Autofluor counter 19057
O=C(NCc1ccccc1)c1cc(C2COCCN2S(=O)(=O)c2ccccc2)on1 (centres undefined)	none (no result: MazF activator)
C=CCSc1nc(C)cc(/C=C\c2ccccc2)c1C#N	BoNT-A LC inh2 inconclusive, Autofluor counter 21811
Cc1cccn2cc(-c3ccc(S(=O)(=O)N4CCOCC4)cc3)nc12	Autofluor counter 23299
O=C(Cn1c(=O)n(-c2cccc(C(F)(F)F)c2)c(=O)c2sccc21)NCC1CCCO1 (centres undefined)	none
CC(C)CCNC(=O)C(c1ccco1)N(CCCO)C(=O)Cn1nnc(-c2ccc(F)cc2)n1 (centres undefined)	none
Cc1cc(NC(=O)CSCC(=O)N(C)Cc2ccc(Cl)c(Cl)c2)no1	none
Cc1nc2c(C(=O)NCCc3ccccc3)c[nH]n2c(=O)c1Cl	Autofluor counter 21299
COc1ccc(N2C(C(C)=O)=NN(c3ccccc3)C2c2cccs2)cc1 (centres undefined)	none (no result: MazF activator)
COc1ccc2nc(SC)c(C#N)cc2c1	none
CCOC(=O)Nc1ccc(S(=O)(=O)NCCCN2CCOCC2)cc1	Autofluor counter 17393
CN(C)c1ccc(-c2csc(C(C)(O)c3ccccc3)n2)cc1 (centres undefined)	none (no result: MazF activator)
CCOC(=O)SC1=N/C(=C\c2ccc(N(C)C)cc2)C(=O)S1	Autofluor counter 19076
COc1ccc(S(=O)(=O)NC(Cc2cnc[nH]2)C(=O)O)cc1 (centres undefined)	none
Cc1cccc(C)c1Nc1nnc(SCc2cc([N+](=O)[O-])cc3c2OCOC3)s1	Autofluor counter 16667
CCOC(=O)C1C(c2ccccc2Cl)NC(=O)N(C)C1(O)C(F)(F)F (centres undefined)	Autofluor counter 16952
Cc1cc(C)n2nc(SC(C)C(=O)N3CC(C)OC(C)C3)nc2n1 (centres undefined)	none
Cc1nn(-c2ccccc2)cc1/C=N/O	none
COc1ccc2nc(NC(=O)CSc3nnnn3C)sc2c1	none
S=C1NCN(Cc2cccnc2)CN1	Anthrax LF prot inconclusive, BoNT-F LC inh 35
Cc1cc(C)c2nc(SCC(=O)N3CC(=O)Nc4ccccc43)c(C#N)cc2c1	none
CC(C)c1ccc(CC(=O)N2CCC2(C)C(=O)NCCC#N)cc1 (centres undefined)	none (no result: MazF activator)
COc1ccccc1-c1noc(-c2ccccc2C(=O)Nc2ccccc2)n1	none
O=C(NC1CCCN(CCc2ccccc2)C1)C1CCCC1 (centres undefined)	none (no result: Anthrax LF prot, BoNT-A LC inh2, BoNT-F LC inh, Autofluor counter)
COCC(C)NC(=O)c1ccc(N(C)C)cc1 (centres undefined)	Autofluor counter 17509
CCOc1ccc2c(c1)nc(SCC(=O)c1ccc(Br)s1)n2C	Autofluor counter 16282
CCOc1cc(NC(=S)Nc2ccccc2)c(OCC)cc1NC(=O)c1ccccc1	Autofluor counter 23797
O=C(CSCc1c(F)cccc1Cl)NNC(=S)NC1CCCCC1	none
CC(=NOC(=O)c1ccc(Cl)cc1)c1nccs1	none (no result: MazF activator)
O=C(Nc1ccccc1)c1ccc2nc(-c3ccco3)c(-c3ccco3)nc2c1	BoNT-A LC inh2 inconclusive, Autofluor counter 19000
COC(=O)c1ccccc1OCC(=O)NC1CCCCC1	Autofluor counter 21631
COc1ccccc1/C=C/C=C1\Oc2c(ccc(O)c2CN2CCN(CCO)CC2)C1=O	BoNT-A LC inh2 31
Cc1ccc(CC(=O)NCCN2CCOCC2)cc1	BoNT-F LC inh 35.8
CCc1nnc(NC(=O)CCc2ccc(C)o2)s1	none
CCC1S/C(=N/N=C/c2ccco2)N(Cc2ccccc2C)C1=O (centres undefined)	Anthrax LF prot 41, BoNT-A LC inh2 inconclusive, BoNT-F LC inh inconclusive
Cc1cc(NS(=O)(=O)c2ccc(NC(=O)NC3CCCCC3)cc2)no1	Autofluor counter 17035
Cc1cc(NC(=O)NC2(C(F)(F)F)Oc3ccc(Cl)cc3O2)no1 (centres undefined)	Autofluor counter 16576
CCC(=O)Nc1nnc(SCc2ccccc2F)s1	none
